# Measurements taken from doi:10.1101/2024.03.05.583629.
# Biological target: pT7_6His-AlfaTag-HOXD13 (human, UniProt P35453 263-343)
# Test: PADIT-seq
# Settings: dsDNA, one strand shown
# Sequence of pT7_6His-AlfaTag-HOXD13 (P35453 263-343): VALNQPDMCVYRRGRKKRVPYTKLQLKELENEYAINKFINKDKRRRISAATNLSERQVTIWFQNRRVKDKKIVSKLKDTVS
row,Sequence,binding signal
1,CTCGAGGATATCAAGATCTGGCCTCGGCACTATAAAAGGAACCTCTAGCTAGCCGACTCACTATAGGGATAATCGCCCTGAGCAAAGACC,2.93 ± 0.0918 log2FC
2,CTCGAGGATATCAAGATCTGGCCTCGGCTAGCTAAAAGGAACCTCTAGCTAGCCGACTCACTATAGGGATAATCGCCCTGAGCAAAGACC,-0.637 ± 0.145 log2FC
3,CTCGAGGATATCAAGATCTGGCCTCGGCATTTTATACGGAACCTCTAGCTAGCCGACTCACTATAGGGATAATCGCCCTGAGCAAAGACC,2.61 ± 0.0763 log2FC
4,CTCGAGGATATCAAGATCTGGCCTCGGCAAATGGGCGGGAACCTCTAGCTAGCCGACTCACTATAGGGATAATCGCCCTGAGCAAAGACC,-0.536 ± 0.104 log2FC
5,CTCGAGGATATCAAGATCTGGCCTCGGCATATTAAAAGGAACCTCTAGCTAGCCGACTCACTATAGGGATAATCGCCCTGAGCAAAGACC,2.69 ± 0.07 log2FC
6,CTCGAGGATATCAAGATCTGGCCTCGGCTTTTTACAGGGAACCTCTAGCTAGCCGACTCACTATAGGGATAATCGCCCTGAGCAAAGACC,3.18 ± 0.0923 log2FC
7,CTCGAGGATATCAAGATCTGGCCTCGGCAACCTAAAAGGAACCTCTAGCTAGCCGACTCACTATAGGGATAATCGCCCTGAGCAAAGACC,-0.715 ± 0.12 log2FC
8,CTCGAGGATATCAAGATCTGGCCTCGGCCGCTTGCGCGGAACCTCTAGCTAGCCGACTCACTATAGGGATAATCGCCCTGAGCAAAGACC,-0.985 ± 0.131 log2FC
9,CTCGAGGATATCAAGATCTGGCCTCGGCTTTTTACCTGGAACCTCTAGCTAGCCGACTCACTATAGGGATAATCGCCCTGAGCAAAGACC,-0.185 ± 0.138 log2FC
10,CTCGAGGATATCAAGATCTGGCCTCGGCCGCCCATGCGGAACCTCTAGCTAGCCGACTCACTATAGGGATAATCGCCCTGAGCAAAGACC,-0.953 ± 0.115 log2FC
11,CTCGAGGATATCAAGATCTGGCCTCGGCAAATTAAAAGGAACCTCTAGCTAGCCGACTCACTATAGGGATAATCGCCCTGAGCAAAGACC,2.15 ± 0.08 log2FC
12,CTCGAGGATATCAAGATCTGGCCTCGGCATTTTACTTGGAACCTCTAGCTAGCCGACTCACTATAGGGATAATCGCCCTGAGCAAAGACC,1.23 ± 0.0944 log2FC

# Biological target: pT7_6His-AlfaTag-ZIF268 (human, UniProt P18146 335-423)
# Test: PADIT-seq
# Settings: dsDNA, one strand shown
row,Sequence,binding signal
1,CTCGAGGATATCAAGATCTGGCCTCGGCGTTTTACGGGGAACCTCTAGCTAGCCGACTCACTATAGGGATAATCGCCCTGAGCAAAGACC,0.0617 ± 0.0868 log2FC
2,CTCGAGGATATCAAGATCTGGCCTCGGCGCGGGGGCGGGAACCTCTAGCTAGCCGACTCACTATAGGGATAATCGCCCTGAGCAAAGACC,3.63 ± 0.0947 log2FC
3,CTCGAGGATATCAAGATCTGGCCTCGGCCTTTTAAGGGGAACCTCTAGCTAGCCGACTCACTATAGGGATAATCGCCCTGAGCAAAGACC,0.073 ± 0.082 log2FC
4,CTCGAGGATATCAAGATCTGGCCTCGGCTCGGTAAAAGGAACCTCTAGCTAGCCGACTCACTATAGGGATAATCGCCCTGAGCAAAGACC,0.074 ± 0.0831 log2FC
5,CTCGAGGATATCAAGATCTGGCCTCGGCCATCCACGCGGAACCTCTAGCTAGCCGACTCACTATAGGGATAATCGCCCTGAGCAAAGACC,0.00839 ± 0.0869 log2FC
6,CTCGAGGATATCAAGATCTGGCCTCGGCGCGTGGACAGGAACCTCTAGCTAGCCGACTCACTATAGGGATAATCGCCCTGAGCAAAGACC,0.15 ± 0.106 log2FC
7,CTCGAGGATATCAAGATCTGGCCTCGGCTATTGGGCGGGAACCTCTAGCTAGCCGACTCACTATAGGGATAATCGCCCTGAGCAAAGACC,0.205 ± 0.0951 log2FC
8,CTCGAGGATATCAAGATCTGGCCTCGGCATTTTACAGGGAACCTCTAGCTAGCCGACTCACTATAGGGATAATCGCCCTGAGCAAAGACC,0.116 ± 0.0849 log2FC
9,CTCGAGGATATCAAGATCTGGCCTCGGCGTTTTAGTGGGAACCTCTAGCTAGCCGACTCACTATAGGGATAATCGCCCTGAGCAAAGACC,0.0814 ± 0.0894 log2FC
10,CTCGAGGATATCAAGATCTGGCCTCGGCCGCGCCCGCGGAACCTCTAGCTAGCCGACTCACTATAGGGATAATCGCCCTGAGCAAAGACC,0.0207 ± 0.105 log2FC
11,CTCGAGGATATCAAGATCTGGCCTCGGCAGATTAAAAGGAACCTCTAGCTAGCCGACTCACTATAGGGATAATCGCCCTGAGCAAAGACC,0.0127 ± 0.0692 log2FC
12,CTCGAGGATATCAAGATCTGGCCTCGGCATCTTAAAAGGAACCTCTAGCTAGCCGACTCACTATAGGGATAATCGCCCTGAGCAAAGACC,0.00209 ± 0.0901 log2FC
13,CTCGAGGATATCAAGATCTGGCCTCGGCATATGGGCGGGAACCTCTAGCTAGCCGACTCACTATAGGGATAATCGCCCTGAGCAAAGACC,0.0376 ± 0.0849 log2FC
14,CTCGAGGATATCAAGATCTGGCCTCGGCTTTTTAGTGGGAACCTCTAGCTAGCCGACTCACTATAGGGATAATCGCCCTGAGCAAAGACC,0.00131 ± 0.0904 log2FC
15,CTCGAGGATATCAAGATCTGGCCTCGGCTTGTGGGCGGGAACCTCTAGCTAGCCGACTCACTATAGGGATAATCGCCCTGAGCAAAGACC,2.19 ± 0.0788 log2FC
16,CTCGAGGATATCAAGATCTGGCCTCGGCGAGTGGGCGGGAACCTCTAGCTAGCCGACTCACTATAGGGATAATCGCCCTGAGCAAAGACC,2.79 ± 0.0771 log2FC
17,CTCGAGGATATCAAGATCTGGCCTCGGCTCATGGGCGGGAACCTCTAGCTAGCCGACTCACTATAGGGATAATCGCCCTGAGCAAAGACC,0.0784 ± 0.105 log2FC
18,CTCGAGGATATCAAGATCTGGCCTCGGCTTTTTAGGCGGAACCTCTAGCTAGCCGACTCACTATAGGGATAATCGCCCTGAGCAAAGACC,0.0276 ± 0.11 log2FC
19,CTCGAGGATATCAAGATCTGGCCTCGGCACCATAAAAGGAACCTCTAGCTAGCCGACTCACTATAGGGATAATCGCCCTGAGCAAAGACC,0.0345 ± 0.0841 log2FC

row,Sequence,binding signal
1,CTCGAGGATATCAAGATCTGGCCTCGGCTTTTTACCAGGAACCTCTAGCTAGCCGACTCACTATAGGGATAATCGCCCTGAGCAAAGACC,0.0254 ± 0.098 log2FC
2,CTCGAGGATATCAAGATCTGGCCTCGGCGGGTTAAAAGGAACCTCTAGCTAGCCGACTCACTATAGGGATAATCGCCCTGAGCAAAGACC,0.0267 ± 0.0801 log2FC
3,CTCGAGGATATCAAGATCTGGCCTCGGCCGCCCAATGGGAACCTCTAGCTAGCCGACTCACTATAGGGATAATCGCCCTGAGCAAAGACC,0.0226 ± 0.0907 log2FC
4,CTCGAGGATATCAAGATCTGGCCTCGGCGTTTTAACGGGAACCTCTAGCTAGCCGACTCACTATAGGGATAATCGCCCTGAGCAAAGACC,0.0881 ± 0.0918 log2FC
5,CTCGAGGATATCAAGATCTGGCCTCGGCCGCCCACTAGGAACCTCTAGCTAGCCGACTCACTATAGGGATAATCGCCCTGAGCAAAGACC,0.246 ± 0.0891 log2FC
6,CTCGAGGATATCAAGATCTGGCCTCGGCCGCGACCGCGGAACCTCTAGCTAGCCGACTCACTATAGGGATAATCGCCCTGAGCAAAGACC,0.0618 ± 0.097 log2FC
7,CTCGAGGATATCAAGATCTGGCCTCGGCTTTTTAGAAGGAACCTCTAGCTAGCCGACTCACTATAGGGATAATCGCCCTGAGCAAAGACC,0.0735 ± 0.104 log2FC
8,CTCGAGGATATCAAGATCTGGCCTCGGCACTATAAAAGGAACCTCTAGCTAGCCGACTCACTATAGGGATAATCGCCCTGAGCAAAGACC,0.0278 ± 0.1 log2FC
9,CTCGAGGATATCAAGATCTGGCCTCGGCTAGCTAAAAGGAACCTCTAGCTAGCCGACTCACTATAGGGATAATCGCCCTGAGCAAAGACC,0.0229 ± 0.123 log2FC
10,CTCGAGGATATCAAGATCTGGCCTCGGCATTTTATACGGAACCTCTAGCTAGCCGACTCACTATAGGGATAATCGCCCTGAGCAAAGACC,0.0469 ± 0.0817 log2FC
11,CTCGAGGATATCAAGATCTGGCCTCGGCAAATGGGCGGGAACCTCTAGCTAGCCGACTCACTATAGGGATAATCGCCCTGAGCAAAGACC,0.157 ± 0.0868 log2FC
12,CTCGAGGATATCAAGATCTGGCCTCGGCATATTAAAAGGAACCTCTAGCTAGCCGACTCACTATAGGGATAATCGCCCTGAGCAAAGACC,0.0247 ± 0.0768 log2FC
13,CTCGAGGATATCAAGATCTGGCCTCGGCTTTTTACAGGGAACCTCTAGCTAGCCGACTCACTATAGGGATAATCGCCCTGAGCAAAGACC,0.066 ± 0.102 log2FC
14,CTCGAGGATATCAAGATCTGGCCTCGGCAACCTAAAAGGAACCTCTAGCTAGCCGACTCACTATAGGGATAATCGCCCTGAGCAAAGACC,0.113 ± 0.099 log2FC
15,CTCGAGGATATCAAGATCTGGCCTCGGCCGCTTGCGCGGAACCTCTAGCTAGCCGACTCACTATAGGGATAATCGCCCTGAGCAAAGACC,0.0632 ± 0.103 log2FC
16,CTCGAGGATATCAAGATCTGGCCTCGGCTTTTTACCTGGAACCTCTAGCTAGCCGACTCACTATAGGGATAATCGCCCTGAGCAAAGACC,0.019 ± 0.125 log2FC
17,CTCGAGGATATCAAGATCTGGCCTCGGCCGCCCATGCGGAACCTCTAGCTAGCCGACTCACTATAGGGATAATCGCCCTGAGCAAAGACC,0.0314 ± 0.091 log2FC
18,CTCGAGGATATCAAGATCTGGCCTCGGCAAATTAAAAGGAACCTCTAGCTAGCCGACTCACTATAGGGATAATCGCCCTGAGCAAAGACC,0.0496 ± 0.0856 log2FC
19,CTCGAGGATATCAAGATCTGGCCTCGGCATTTTACTTGGAACCTCTAGCTAGCCGACTCACTATAGGGATAATCGCCCTGAGCAAAGACC,0.0654 ± 0.0956 log2FC
